Results as given in PubChem BioAssay (Tox21).
A number with no mark means an inactive call. Active and inactive are the calls of the source. Calls follow the shape of the dose curve; as a rule, active = well fitted curve in the direction sought with a large enough effect in the repeat runs; inconclusive = weak or mixed curves; inactive = flat fitted curve, though single readings scatter.

Assay: qHTS assay to test for compound auto fluorescence at 535 nm (green) in HepG2 cell free culture (AID 720686)
Conditions: Cell-free medium, green autofluorescence 485/535 nm; series mostly up to 91.3 µM; fluorescence, % of fluorescein control: at the top concentration
From the text: U.S. Tox21 Program National Center for Advancing Translational Sciences [NCATS] NIH Chemical Genomics Center [NCGC] U.S. Environmental Protection Agency [EPA] National Institutes of Environmental Health Sciences [NIEHS] National Toxicology Program [NTP] U.S. Food and Drug Administration [FDA] Tox21 Assay Overview: Compound auto fluorescence often interferes with screening of the compound library against various biological targets and signaling pathways. Some of these compounds may have fluorophoric properties. Such properties may interfere with the assay outputs resulting in false positives and/or negatives. To decrease such complications and ensure the compound activities are relevant in terms of biological response, the Tox21 10K compound library was screened for auto fluorescence. From the fluorophores used as reporter signals in our screening assays, the auto fluorescence equivalencies of compounds against three fluorophores have been evaluated: Triamterene, Fluorescein and Rose Bengal sodium for blue, green and red fluorescence, respectively. The fluorescence intensities were measured using Excitation/Emission wavelengths at 405/460nm, 485/535nm and 540/590nm for blue, green and red labels, respectively. This assay includes the green fluorescence data.
Tox21 Assay Protocol Summary: 5 uL of culture medium (MEM containing 10% FBS) per well was dispensed into black wall/clear bottom 1536-well plates using a Multidrop Combi Dispenser (ThermoFisher Scientific, Waltham, MA). After 23 nL compound or DMSO vehicle was transferred into assay plate by a pintool work station (Kalypsys, San Diego, CA), fluorescence intensities in the assay plates were measured by an Envision (PerkinElmer, Shelton, CT) plate reader using three labels for measuring blue, green and red fluorescence at […] 460, 535 and 590nm respectively.
% is scaled to controls: 0 for no effect and ±100 for the full control effect.

SMILES	fluorescence, % of fluorescein control	outcome
Nc1cc2c3c(c1)C(c1ccccc1)=N[C@@H](NC(=O)c1cccnc1)C(=O)N3CC2	-0.0427%	–
BrCCCCCCBr	0.113%	–
O=CNC(N1CCN(C(NC=O)C(Cl)(Cl)Cl)CC1)C(Cl)(Cl)Cl (stereo not given)	0.0062%	–
ClC(Cl)C(Cl)Cl	0.006%	–
COP(N)(=S)Oc1ccccc1C(=O)OC(C)C (stereo not given)	-0.0023%	–
CC(=O)Nc1cc([As](=O)(O)O)ccc1O	-0.233% [at 46 µM]	–
CCOP(=S)(Oc1cnc(C(C)(C)C)nc1)OC(C)C (stereo not given)	0.136%	–
O=[N+]([O-])c1cccc2c([N+](=O)[O-])cccc12	-0.0897%	–
CNC(=O)O/N=C(\C)SC	0.0147%	–
O=S(=O)(O)C(F)(F)C(F)(F)C(F)(F)C(F)(F)C(F)(F)C(F)(F)F	-0.123%	–
Cc1cc(C)nc(Nc2ccccc2)n1	0.0716%	–
CC(=O)CC(c1ccc(Cl)cc1)c1c(O)c2ccccc2oc1=O (stereo not given)	0.0286% [at 95.7 µM]	–
O=c1oc2ccccc2c(O)c1C1CCCc2ccccc21 (stereo not given)	-0.11%	–
CCOP(=O)(OCC)OP(=O)(OCC)OCC	0.0131%	–
OC(Cn1cncn1)(c1ccc(F)cc1)c1ccccc1F (stereo not given)	-0.0209%	–
OC(c1ccccc1)(c1ccccc1)C1CCNCC1	-0.0573% [at 18.6 µM]	–
CC1(C)C(=O)NC(=O)NC1=O	-0.0203%	–
CC(C)CP(=S)(S)CC(C)C	-0.102%	–
COC(=O)C(C)Oc1ccc(Oc2ccc(Cl)cc2Cl)cc1 (stereo not given)	-0.0517%	–
CC(N)=S	0.0132%	–

SMILES	fluorescence, % of fluorescein control	outcome
COc1cc2c(cc1OC)[C@@]13CCN4CC5=CCO[C@H]6CC(=O)N2[C@H]1[C@H]6[C@H]5C[C@H]43	–	inactive
CCOP(=S)(OCC)SCSc1ccc(Cl)cc1	–	inactive
COC(=O)c1ccccc1S(=O)(=O)NC(=O)Nc1nc(C)cc(C)n1	0.0916%	–
COc1cccc(C(=O)NN(C(=O)c2cc(C)cc(C)c2)C(C)(C)C)c1C	0.0975%	–
O=C(N[C@H]1CN2CCC1CC2)c1cc2ccoc2cn1	0.0876%	–
CC1CCCCC1NC(=O)Nc1ccccc1 (stereo not given)	0.045%	–
CC(=O)C(Cl)Cl	0.161% [at 95.7 µM]	–
ClC(Cl)Br	0.0308%	–
CC(C)NCC(O)c1ccc(N)c(C#N)c1 (stereo not given)	0.0651% [at 46 µM]	–
CCOC(=O)CP(=O)(OCC)OCC	-0.0012%	–
O=C1CN=C(c2ccccc2)c2cc([N+](=O)[O-])ccc2N1	0.0005% [at 46 µM]	–
CC1(C(=O)Nc2ccc(O)c(Cl)c2Cl)CCCCC1	-0.0027%	–
CNC(=O)Oc1ccccc1C1OCCO1	0.203%	–
CCCCOP(=O)(O)OCCCC	-0.0765%	–
CCCCCCBr	0.002% [at 95.7 µM]	–
C[C@]1(O)CC[C@H]2[C@@H]3CCC4=CC(=O)CC[C@]4(C)[C@@]3(F)[C@@H](O)C[C@@]21C	–	inactive
Cc1ncsc1CCCl	0.0928% [at 46 µM]	–
O=C(Oc1ccc(Br)cc1)N1CCN2CCC1CC2	-0.005%	–
c1coc(-c2nc3ccccc3[nH]2)c1	0.0875%	–
CC(=O)[C@H]1CC[C@H]2[C@@H]3CC[C@H]4C[C@H](O)CC[C@]4(C)[C@H]3C(=O)C[C@]12C	-0.0299% [at 46 µM]	–
